An excerpt weighted towards active compounds, which were near 8.6% of everything screened.
LASV entry inh: blocks Lassa virus binding or cell entry; Potency, µM (titrated, usually from 49.2 µM), for inactives: at the highest dose activity change, negative = inhibition, hits mostly inhibitors; Lassa virus pseudotyped entry inhibition, cell-based qHTS; 18,000 tested, 4.1% active; AID 720533
Marburg entry: Marburg virus entry inhibition; Marburg virus pseudotype entry/binding inhibition, cell-based; Potency, µM (top dose mostly 49.2 µM), for the others: top-dose activity change, negative = inhibition, hits mostly inhibitors; 18,000 tested, 6.5% active
* = called active by the depositor; ? = inconclusive; ! = repeats disagree; [ ] = dose if it differs, or a comment. Calls come from the whole dose curve; tested in HEK293 cells. % is set by controls: 0 for no effect and ±100 for the full control effect; potency is the fitted concentration of half-maximal effect.

SMILES	LASV entry inh	Marburg entry
CCn1ccnc1CC1COc2ccccc2O1 (centres undefined)	-11%	3%
O=C(Nc1ccc(C(=O)N2CCCCC2)cc1)c1ccccc1	32%	80%
CC[N+](CC)(CCCNC1=CC(=O)C(NCCC[N+](CC)(CC)Cc2ccccc2)=CC1=O)Cc1ccccc1	-1%	1%
C[C@]12CC[C@@H]3c4ccc(O)cc4CC[C@H]3[C@@H]1CC[C@@H]2O	14µM*!	7%
CC1CCN(CCCC(=O)c2ccc(F)cc2)CC1	-3%	-19%
N#CC(C#N)=C(N)/C(C#N)=C/c1cc(O)c(O)c(O)c1	-4%	-11%
CCCCCCCCC(=O)NCc1ccc(O)c(OC)c1	0%	5%
c1cc(Cc2cnc[nH]2)ccn1	1%	-1%
O=C(c1ccc(Nc2nccc(-c3cc4ccccc4s3)n2)cc1)N1CCC(N2CCCC2)CC1	?	2.2µM*
Cc1c(N)nc(C(CC(N)=O)NCC(N)C(N)=O)nc1C(=O)NC(C(=O)NC(C)C(O)C(C)C(=O)NC(C(=O)NCCc1nc(-c2nc(C(=O)NCCCN[C@@H](C)c3ccccc3)cs2)cs1)C(C)O)C(O[C@@H]1O[C@@H](CO)[C@@H](O)[C@H](O)[C@@H]1O[C@H]1O[C@H](CO)[C@@H](O)[C@H](OC(N)=O)[C@@H]1O)c1cnc[nH]1 (some centres undefined)	3.5µM*	3.2µM*
CC(CCC(=O)O)C1CCC2C3CC[C@H]4CC(O)CC[C@@]4(C)C3CC(O)[C@]12C (some centres undefined)	7%	8%
COc1cc(O)c2c(c1)oc(=O)c1c3cc(O)c(O)cc3oc21	?	11µM*
COc1ccc2c(c1)C(=O)[C@@H](OC(=O)N[C@H](C)C1CCCCC1)[C@H](c1ccc(OC)c(Br)c1)O2	6%	-1%
Cn1cc(C(=O)C(=O)N[C@H]2CN3CCC2CC3)c2ccccc21	?	28µM*!
COC(=O)C1=C[C@@H]([C@@H](C)[C@H](OC)c2ccccc2Br)[C@@H]2OCC[C@H]12	32%[8.59 µM]	40%[8.59 µM]
CCC(=O)O	13%	12%
Cc1nc2sccn2c(=O)c1CCN1CCC(=C(c2ccc(F)cc2)c2ccc(F)cc2)CC1	35µM*	?
CCN(CC)CCOC(=O)C(c1ccccc1)C1CCCCC1 (centres undefined)	-11%	?
NC1CCc2cc(O)c(O)cc2C1 (centres undefined)	0%	22µM*!
COC(=O)C1=C(C(=O)OC)[C@@H]2N(C)c3ccccc3[C@@]23C[C@@H](CO)N(C(=O)c2ccc(Br)cc2)C3=N1	14%[8.59 µM]	?
COc1cc(/C=C/C(=O)N2CCC=CC2=O)cc(OC)c1OC	?	10µM*
CC(=O)Nc1ccc(-c2c(C)cc3oc(=O)cc(-c4ccccc4)c3c2C)cc1	7.9µM*	-22%
CC1(C)C(O)CC(O)[C@]2(C)C1CC(O)[C@]1(C)C2CC[C@@]2(C)C(c3ccoc3)OC(=O)C3O[C@]312 (some centres undefined)	2%	?
CCC(C(N)=O)c1ccccc1 (centres undefined)	2%	-4%
O=C(NCc1ccccc1)c1ccc(-c2ccccc2C(F)(F)F)o1	11µM*	34%
SMILES	LASV entry inh	Marburg entry
CCC1C(=O)NCCN1Cc1ccc2c(c1)CN(Cc1ccc3c(c1)OCCO3)CCO2 (centres undefined)	15%	34%
CN1CCCC(n2nc(Cc3ccc(Cl)cc3)c3ccccc3c2=O)CC1 (centres undefined)	?	7.9µM*
NCCNC(=O)c1ccc(Cl)cc1	-2%	7%
N[C@H](C(=O)O)c1ccc(O)c(C(=O)O)c1	-3%	11%
CCC1(C2CCN(Cc3cccc4ccccc34)CC2)NC(=O)N(Cc2ccc3c(c2)OCO3)C1=O (centres undefined)	-30%	?
COc1ccc(C(OCCN2CCC[C@@H](C(=O)O)C2)(c2ccc(OC)cc2)c2ccc(OC)cc2)cc1	6.3µM*	-21%
Cc1[nH]c(=O)n(C(C)(C)C)c(=O)c1Cl	1%	2%
OC1(c2ccc(Cl)cc2)CCN(Cc2c[nH]c3ccccc23)CC1	?	8.9µM*
CC[C@H](C)[C@H](NC(=O)CNC(=O)[C@@H](NC(=O)[C@@H](NC(=O)[C@H](Cc1ccc(O)cc1)NC(=O)[C@H](CC(C)C)NC(=O)[C@H](C)NC(=O)[C@H](CCC(N)=O)NC(=O)CNC(=O)[C@@H]1CCCN1C(=O)CNC(=O)[C@H](Cc1ccccc1)NC(=O)[C@H](Cc1cnc[nH]1)NC(=O)[C@@H](NC(=O)CNC(=O)[C@H](CCCNC(=N)N)NC(=O)[C@H](CCCNC(=N)N)NC(=O)[C@@H](NC(=O)[C@H](CC(N)=O)NC(=O)[C@@H](N)CS)[C@@H](C)O)[C@@H](C)CC)[C@@H](C)O)[C@@H](C)O)C(=O)O	1%	3%
NCC(=O)N[C@@H](CCCN=C(N)N)C(=O)NCC(=O)N[C@@H](CC(=O)O)C(=O)N[C@@H](CO)C(=O)N1CCC[C@H]1C(=O)O	5%	-17%
O=C1OCCN1C(=O)[C@H]1[C@H](c2ccccc2)C(c2cccc(Cl)c2)=NN1c1ccccc1	-27%	-15%
O=C(O)c1ccc(-c2ccc(-c3ccccc3)cc2)o1	4%	7%
Cc1nc(N=Nc2cc([N+](=O)[O-])ccc2Cl)c(COP(=O)(O)O)c(C=O)c1O	-9%	2%
